Assay results taken from PubChem BioAssay (NCATS).
Results filed as inconclusive are left out. Unmarked numbers belong to inactive results. Calls of active or inactive are those of the source. Calls follow the shape of the dose curve; as a rule, active = well fitted cell-killing curve with a large enough effect; inconclusive = small, poorly fitted or top-dose-only effect, or effect the other way; inactive = flat fitted curve, though single readings scatter.

test: Cell Viability - HUV-EC-C (AID 542); settings: HUV-EC-C endothelial cell viability, qHTS; series mostly up to 92.2 µM; activity change, negative = cytotoxicity: at the top concentration; also: nearly all actives have a fitted effect of over 35% in size
From the text: NIH Chemical Genomics Center [NCGC]
NIH Molecular Libraries Screening Centers Network [MLSCN]
National Institutes of Environmental Health Sciences [NIEHS]
National Toxicology Program [NTP]
We have developed a 1536-well cell-based assay for quantitative high throughput screening (qHTS) against a number of cell lines to determine in vitro cytotoxicity of small molecules. This particular assay uses the HUV-EC-C cell line which is derived from normal human vascular endothelial cells.
NCGC Assay Protocol Summary:
The CellTiter-Glo luminescent cell viability assay (Promega) is a homogeneous method to measure the number of viable cells in culture. The end point readout of this assay is based on quantitation of intracellular ATP, an indicator of metabolic activity, using the luciferase reaction. Luciferase catalyzes the oxidation of beetle Luciferin to oxyluciferin and light in the presence of ATP. The luminescent signal is proportional to amount of ATP present.
Using the CellTiter-Glo luminescent cell viability assay, the amount of cellular ATP was measured in the HUV-EC-C cell line with complete culture medium following compound treatment for 40 hours. The assay was performed in opaque white Kalypsys 1536-well plates. In the screen, tamoxifen and doxorubicin were used as positive controls. Library compounds were measured for their ability to cause acute toxicity in the cell line, as reflected by a decrease in intracellular ATP levels, in a concentration-dependent manner. […] AC50 values were determined from concentration-response data modeled with the standard Hill equation.
qHTS protocol for CellTiter Glo HUV-EC-C cellular assay
[Step] [Parameter] [Value] [Description]
1. Reagent; 5 uL; 1000 HUV-EC-C cells/well
2. Time; 5 hr; 37 °C incubation
4. Controls; 23 nL; Tamoxifen 0.34 uM to 100 uM & Doxorubicin 0.02 nM to 100 uM
5. Time; 40 hr; 37 °C incubation
6. Reagent; 5 uL; CellTiter Glo reagent
7. Time; 20 min; Room Temperature
8. Detection; Luminescence; Viewlux plate reader
Keywords: cell viability, cytotoxicity, HUV-EC-C cell line, luminescence, NTPHTS, NTPHTS_NCGC, NIEHS, EPA, DSSTox, MLSMR, MLSCN, NIH Roadmap, qHTS, NCGC
% is scaled to controls: 0 for no effect and ±100 for the full control effect; potency is read from the fitted curve at half-maximal effect.

SMILES | activity change, negative = cytotoxicity [%] | Potency
[O-]/[N+](=N\O)c1ccccc1 | -7.69 | –
NS(=O)(=O)O | 5.5 | –
N#CC1(O)CCCCC1 | 5.92 | –
Cc1ccc(C(=O)O)cc1 | 5.33 | –
COC(=O)CC#N | -11.8 | –
COc1ccc(OC)cc1 | -0.186 | –
CC(C)N=C=NC(C)C | -4.24 | –
CN(C)CCCNCCCN | 5.39 | –
NC(=O)/N=N/C(N)=O | -10.8 | –
CCCCC(CC)COC(=O)CCCCC(=O)OCC(CC)CCCC (stereo not given) | -2.94 | –
C[C@@H]1O[C@@H](O[C@@H]2[C@@H](O)[C@H](OCCc3ccc(O)c(O)c3)O[C@H](CO[C@@H]3O[C@H](CO)[C@@H](O)[C@H](O)[C@H]3O)[C@H]2OC(=O)/C=C/c2ccc(O)c(O)c2)[C@H](O)[C@H](O)[C@H]1O | -7.95 | –
CN(C)c1cccc(O)c1 | 0.119 | –
CC(=O)c1cc(C)oc1C | 12.8 | –
ICCc1ccccc1 | -1.18 | –
C=Cc1ccc(C=C)cc1 | 6.77 | –
C=CCCCCCCC=C | -14.8 | –
Cc1ccc(C#N)cc1 | 4.48 | –
CCOCCOCC | 13.5 | –
C=Cc1ccccc1C=C | 1.03 | –
O=C(O)c1cc(Cl)cc(Cl)c1 | -8.58 | –

SMILES | activity change, negative = cytotoxicity [%] | Potency
CC(C)(C)OCC1CO1 (stereo not given) | -2.51 | –
Cc1ccc(Br)cc1 | 5.45 | –
CSc1ccc(C=O)cc1 | -2.08 | –
NC(=S)NNC(N)=S | 7.71 | –
O=C1CCCCC1 | 13.3 | –
Clc1ccccn1 | -14 | –
C=CCCC | -2.69 | –
Cc1ccc([N+](=O)[O-])c(N)c1 | 3.42 | –
CC(C)C=O | -5.97 | –
CCc1ccccc1O | -21.9 | –
CCCCOCCOCCSC#N | -3.35 | –
CC(O)COC(C)(C)C (stereo not given) | -4.27 | –
CC(C)(O)CCC(C)(C)O | 12.9 | –
CC1=C(/C=C/C(C)=C/C=C/C(C)=C\C=O)C(C)(C)CCC1 | – | 31.6 µM (active)
Cc1cccc2sc(N)nc12 | -1.93 | –
O=[N+]([O-])c1ccc(Cl)cc1Cl | 4.8 | –
c1ccc2c(c1)Oc1ccccc1S2 | -3.12 | –
CC(O)CC(C)O (stereo not given) | -7.03 | –
Nc1cccc(N)c1 | -6.31 | –
CC(=O)OC(C)=O | 2.79 | –
